Test results published in ChEMBL document CHEMBL3988442, “University of Dundee, Small-Polar-MMV Screening Library” (2021).
Hit rate of the full screen: of about 48,000 compounds, about 13,000 (27%) showed an effect of 50% or more. The list shows a part of the results.

These compounds were tested on Wolbachia pipientis (assay: Anti-Wolbachia Cell-Based Screen). Conditions: 5 µM.
Assay type: functional
Design: scale not given: in the data most compounds retested in dose-response had high values

SMILES	Percent Effect
O=C(COCC1CC1)N1CCCC(n2ccnc2)C1 (stereo unspecified)	8.162%
COCC1CN(Cc2ccncc2)Cc2nn(CC3CC3)cc21.O=C(O)C(F)(F)F.O=C(O)C(F)(F)F (stereo unspecified)	-9.02%
Cn1ccnc1CN1CCc2onc(COCC3CC3)c2C1.O=C(O)C(F)(F)F	94.95%
CC(C)c1cc(NC(=O)CN2CCc3cncnc3C2)on1	-4.855%
CC/N=c1\nc(NCC)nc2n1C(O)(Nc1cccc(Cl)c1Cl)CS2 (stereo unspecified)	212.9%
CCOc1ncccc1NC(=O)c1cc2c(s1)CCC2	-11.29%
Fc1ccc(N2CCCN(Cc3ccc(-c4cc[nH]n4)o3)CC2)cc1	76.67%
Cc1cccnc1CNC(=O)NC(C)Cc1c(C)nn(C)c1C (stereo unspecified)	-5.579%
COc1cccc(COCC(=O)N2CCCC2Cn2cccn2)c1 (stereo unspecified)	116%
COc1ccc(CN2CCc3c(CNC(=O)CC#N)nn(C)c3C2)cc1.O=C(O)C(F)(F)F.O=C(O)C(F)(F)F	8.44%
CCc1ccc(C(=O)NCc2ccnc(C)n2)cc1	0.2592%
CCC(CO)N(Cc1ccsc1)Cc1cccc(O)c1 (stereo unspecified)	4.07%
Cc1cc2n(n1)CC(CNC1CCN(Cc3ccncc3)CC1)CN2 (stereo unspecified)	3.296%
CCn1c(C)nnc1SCCNC(=O)c1cccc2ccnn12	-3.845%
C[C@@H]1CN(Cc2ccc(-c3ccncc3)cc2F)CC(C(N)=O)O1 (stereo partly specified)	-2.76%
Cn1ccnc1C(=O)NC[C@H]1OC[C@@H]2CCN(S(C)(=O)=O)C[C@@H]21	-43.59%
O=C(Cc1ccccn1)N1CCC2(CC1)CN(c1ccccn1)CCO2	1.035%
CCCn1ncc(C2CC(=O)NCc3nc4sc(C)cn4c32)c1C (stereo unspecified)	0.1811%
O=C(c1ccoc1)N1CCc2ncnc(NCc3ccccn3)c2CC1	2.356%
CCOc1ccc(NS(=O)(=O)c2cc(C)c(C(=O)O)s2)cc1F	-1.908%
O=C(CNCCn1cccn1)NCC1(c2ccccc2)CC1	-4.744%
Cc1n[nH]c(C2CN(C(=O)c3ccnc(C4CC4)n3)CCO2)n1 (stereo unspecified)	-13.72%

SMILES	Percent Effect
O=C1CC[C@H]2CN(Cc3cccnc3)CC[C@H]2N1CCc1c[nH]cn1	-39.87%
CNC(=O)C1CCN(C(=O)NCc2ccc(-c3ccn[nH]3)cc2)CC1	139.8%
Cc1nccn1-c1cccc(C2CCCN(C(=O)c3cc[nH]n3)C2)n1 (stereo unspecified)	5.97%
CCOc1ccc(N(C)S(=O)(=O)c2c[nH]c(C(C)C)n2)cc1	-17.69%
CC(NC(=O)N1CCC[C@H]1CO)c1noc(-c2ccccc2)n1 (stereo partly specified)	5.475%
CCn1c(C(=O)N2CCCN(CC(N)=O)CC2)cc2ccccc21	113.2%
CCCNC(=O)c1cnc2n1CCCC2	-8.644%
COCCCN(C)C1CCCN(Cc2noc(C)n2)C1 (stereo unspecified)	-3.028%
CCOc1ccc(CNC(C)c2ccc3[nH]c(=O)[nH]c3c2)cc1 (stereo unspecified)	115.8%
COC(=O)c1cc2c(OC)c(C)c(OC)cc2[nH]1	95.02%
Cc1nsc(NCc2ccc(CS(=O)(=O)NC(C)C)cc2)n1	-12.57%
CCc1cnc2c(c1Nc1ccc(OC)cc1)c(=O)n(C)c(=O)n2C	-2.304%
CCN1CCCC1CN(CCN(C)C)S(=O)(=O)c1ccccc1C#N (stereo unspecified)	-13.86%
CCSCC(C)NCc1nncn1C1CCCCC1 (stereo unspecified)	-19.08%
CC1N(C)C(=O)COC12CCN(Cc1ccsc1)CC2.O=C(O)C(F)(F)F (stereo unspecified)	-20.67%
Cc1ocnc1C(=O)N1CCC2(CC1)c1nc[nH]c1CCN2CC(C)C	6.768%
CCn1ccc2ccnc(CC3CN(C(=O)c4cnco4)C3)c21	144.4%
CCCn1c(C)c(CC(=O)N(C)CCOC)c2c1CC(C)(C)CC2=O	-2.271%
COc1cccc(CN2CCN(CC(C)C)C(=O)C2C)c1O (stereo unspecified)	-13.51%
CN1CCN(Cc2cn3c(n2)CN(C(=O)N2CCCC2)CC3)CC1	-9.344%
CCn1cc(CN2C[C@H]3CC[C@@H]2CN(C(=O)c2cnccn2)C3)cn1	6.074%
Cc1nccn1CCN(C)C(=O)c1cn(CC2CCCCC2)nn1	121.2%

SMILES	Percent Effect
CN(C)c1ncc(C(=O)N2C[C@H]3C[C@H](Oc4ccccc4)C[C@H]3C2)cn1	125.1%
Cc1nccc(NCc2cc3n(n2)CCCN(S(C)(=O)=O)C3)n1	-4.835%
CNc1ncc(C(=O)N2CCCC(CO)(CCCOC)C2)cn1 (stereo unspecified)	-3.097%
COc1cc(NC(=O)NCc2ccccn2)cc(OC)c1	6.3%
COCCN1C(=O)[C@H]2CC[C@@H]1CN(c1nccc(C)n1)C2	1.615%
COc1ccccc1OCCCc1cccc(C#N)n1	-3.599%
OCCC1CN(c2ncnc3[nH]cnc23)CCN1Cc1ccccc1 (stereo unspecified)	-15.48%
CNS(=O)(=O)c1ccc(C(=O)N2CCCC2c2ccccc2)o1 (stereo unspecified)	-8.711%
CC(C)OCc1ccc(CNc2cncc(-n3cccn3)n2)cc1	123.9%
CC(C)N(C)Cc1cnc2n1CCN(Cc1cccc(C#N)c1)C2	113.4%
O=C(Cn1c(=O)nc2n1C(=O)N(c1ccccc1)C2)Nc1ccccc1	2.08%
CN(Cc1ccccn1)C(=O)CC1CCOc2ccccc21 (stereo unspecified)	-4.334%
CCOc1cccnc1C(=O)N1CCC(c2ccccc2OC)C1 (stereo unspecified)	-1.787%
Cc1cc(CN2CCN(C(=O)NC(C)c3cccnc3)CC2)on1 (stereo unspecified)	-9.533%
Cc1ccc(CN(C)C(=O)CN2CCOC(Cn3cncn3)C2)o1 (stereo unspecified)	-4.818%
Cc1ccc(-c2c(-c3ccccc3)ncn2CCCN2CCOCC2)o1	-10.17%
O=C(CCc1nnc2ccccn2c1=O)NCc1cccnc1	121.1%
Cc1occc1CNC(=O)C1(C)CCCN(C(=O)c2ccccc2)C1 (stereo unspecified)	10.24%
Cc1cc(N[C@H]2CCCC[C@@H]2O)n2nccc2n1	-46.39%
COCCCNS(=O)(=O)c1cc(C)sc1C	1.598%
Cc1ncc(CC(=O)N2CCC3(CCC(=O)N(CCO)C3)CC2)c(=O)[nH]1	13.05%
Cc1noc(C)c1CCC(=O)N1CCN(CCn2cccn2)CC1	-16.11%

SMILES	Percent Effect
COCCc1noc(CN2CCCC(Cn3cncn3)C2)n1 (stereo unspecified)	89.51%
COCC1CN(Cc2ccsc2)Cc2nn(C)cc21.O=C(O)C(F)(F)F (stereo unspecified)	2.999%
c1ccc(Oc2ccc(CNCC3CNc4ccnn4C3)cn2)cc1 (stereo unspecified)	117.1%
CCC(C)(C)C(=O)NCCCOC1CCOC1 (stereo unspecified)	-11.1%
Cc1sc2nc(CCN)nc(N3CCS(=O)(=O)CC3)c2c1C	5.115%
CN(C)S(=O)(=O)N1CCCC1C(=O)N1CCSCC1 (stereo unspecified)	-27.44%
Cc1ccc2c(c1)N(C(=O)c1cc[nH]c(=O)c1)CC(C)O2 (stereo unspecified)	102.6%
CCc1nc(CCNC(=O)NC2CCSCC2)cs1	5.983%
CN(CCc1cn[nH]c1)C(=O)C1CC(=O)N(Cc2cccnc2)C1 (stereo unspecified)	1.356%
CCN(CC)Cc1cc(=O)n2c(n1)CN(C(=O)c1ccnnc1)CCC2.O=C(O)C(F)(F)F	96.84%
COCCCn1ccc(NCc2cnc(C(C)(C)C)s2)n1	1.35%
O=C(NCC(O)c1cccs1)c1sccc1OC(F)F (stereo unspecified)	2.411%
CN1CCN(C(=O)c2ncn3c2CN(C)S(=O)(=O)c2ccccc2-3)CC1.O=C(O)C(F)(F)F	82.4%
CNC(=O)[C@H]1C[C@@H]2CN(C(=O)c3ccc(C)o3)C[C@@H]2N1S(C)(=O)=O	94.93%
CCOc1ccc(C(=O)NCCCNc2ncccn2)cc1	-0.3981%
Cn1ccnc1CN1CCN(CC(=O)NCc2ccccc2F)CC1	129%
CCN1CCN(C(=O)NCc2cccc(-c3cnn(C)c3)c2)CC1	-0.06636%
CN(C)[C@@H]1CN(C(=O)c2ccc(C#N)cc2)[C@@H]2CCCO[C@H]12.O=C(O)C(F)(F)F	5.598%
O=C(Cc1ccc2c(c1)OCO2)N1CCN(c2ccccc2Cl)C(=O)C1	2.346%
Cc1ccc(CCNC(=O)NCc2cccc(OC(F)F)c2)cn1	-2.718%
O=C(C1CCOC1)N1CCc2ncc(CNc3ccccn3)n2CC1 (stereo unspecified)	-18.08%
CCOCC(O)CN1CCN(C(=O)c2cccc(OC)c2)CC1 (stereo unspecified)	88.95%

SMILES	Percent Effect
CCC(CO)N(Cc1ccco1)C(=O)c1sccc1NC(C)=O (stereo unspecified)	21.44%
Cc1cccc(C2CCCN(C(=O)CN3C(=O)CCNC3=O)C2)c1 (stereo unspecified)	2.396%
COCCN1CCC2(CCN(Cc3nccs3)CC2)C1=O	-0.9039%
COCc1cc(N(Cc2ccsc2)C2CC2)n2ncnc2n1	-20.66%
CN1CCN(C2COC3(CCN(CC4CC4)CC3)C2)CC1.O=C(O)C(F)(F)F.O=C(O)C(F)(F)F.O=C(O)C(F)(F)F (stereo unspecified)	-10.32%
N#Cc1ccccc1C(=O)Nc1cccc(CN2CCC(CO)CC2)c1	103.3%
CN(Cc1ccncn1)c1nccc(CCC(F)(F)F)n1	2.558%
Cc1ccccc1CN(Cc1ccncc1)CC(C)C	-4.812%
CC(C)Cc1noc(CN2CCC(C(=O)NCC3CCCO3)CC2)n1 (stereo unspecified)	11.96%
CC(C)CC(NCc1cscn1)c1ccccn1 (stereo unspecified)	95.9%
COCCN1CCC(NCc2c(C)nn(C)c2N(C)C)CC1	-18.36%
Cc1cc(C)c(Cn2cncn2)cc1CN1CCC(CN)C1 (stereo unspecified)	-0.9295%
CCO[C@@H]1CC[C@H]2[C@H]1OCCN2C(=O)c1ccc(OC)c(F)c1	-22.06%
CS(=O)(=O)N1CCOCC2(CN(Cc3ccc(F)cc3)CCO2)C1.O=C(O)C(F)(F)F (stereo unspecified)	-3.432%
CC(=O)N[C@@H]1CN(C2CCN(c3cccc(C)c3C)CC2)C[C@H]1C(C)C	-7.453%
COc1coc(CN2CCCC(CCc3ccccc3C)C2)cc1=O (stereo unspecified)	-0.7566%
OC1(CN2CCCC2)CCCN(c2ncnc3[nH]cnc23)C1 (stereo unspecified)	-10.69%
CCC(CO)NC(=O)Nc1ccc(OCC(F)(F)F)c(C)c1 (stereo unspecified)	-12.14%
